Test results reported in the supplement of paper PMC6089552.
About 300 (9.4%) of roughly 3,200 compounds showed activity. Many of the other results were omitted from the sample, so actives are more common in it than they were.

System: A673/TR/shEF
Assay: cell viability (LOESS-normalised, relative to median of negative controls) (log2 ratio); higher = more viable cells (less compound effect), active = hit call of the paper (over 3 MAD below the median)
Conditions: treatment time: 72 h
Method in brief: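 For three days, A673/TR/shEF Ewing sarcoma cells in 384-well plates (1,500 per well) were treated with library compounds at two or more concentrations or with DMSO controls, after doxycycline had been added or withheld 24 h beforehand to induce EWS-FLI1 shRNA knockdown. Viability was read by CellTiter-Glo luminescence on an Envision reader. The data were LOESS-corrected per plate, divided by the median of negative controls and log2-transformed.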

[1] = 0.103 µM, library screen: screen3, EWS-FLI1 expression: high (no doxycycline)
[2] = 0.103 µM, library screen: screen3, EWS-FLI1 expression: low (doxycycline-induced shRNA knockdown)
[3] = 0.25 µM, library screen: screen1, EWS-FLI1 expression: high (no doxycycline)
[4] = 0.25 µM, library screen: screen1, EWS-FLI1 expression: low (doxycycline-induced shRNA knockdown)
[5] = 0.308 µM, library screen: screen3, EWS-FLI1 expression: high (no doxycycline)
[6] = 0.308 µM, library screen: screen3, EWS-FLI1 expression: low (doxycycline-induced shRNA knockdown)
[7] = 0.926 µM, library screen: screen3, EWS-FLI1 expression: high (no doxycycline)
[8] = 0.926 µM, library screen: screen3, EWS-FLI1 expression: low (doxycycline-induced shRNA knockdown)
[9] = 2.5 µM, library screen: screen1, EWS-FLI1 expression: high (no doxycycline)
[10] = 2.5 µM, library screen: screen1, EWS-FLI1 expression: low (doxycycline-induced shRNA knockdown)
[11] = 2.8 µM, library screen: screen3, EWS-FLI1 expression: high (no doxycycline)
[12] = 2.8 µM, library screen: screen3, EWS-FLI1 expression: low (doxycycline-induced shRNA knockdown)
[13] = 8.3 µM, library screen: screen3, EWS-FLI1 expression: high (no doxycycline)
[14] = 8.3 µM, library screen: screen3, EWS-FLI1 expression: low (doxycycline-induced shRNA knockdown)
[15] = 25 µM, library screen: screen3, EWS-FLI1 expression: high (no doxycycline)
[16] = 25 µM, library screen: screen3, EWS-FLI1 expression: low (doxycycline-induced shRNA knockdown)
[17] = 0.25 µM, library screen: screen2, EWS-FLI1 expression: high (no doxycycline)
[18] = 0.25 µM, library screen: screen2, EWS-FLI1 expression: low (doxycycline-induced shRNA knockdown)
[19] = 2.5 µM, library screen: screen2, EWS-FLI1 expression: high (no doxycycline)
[20] = 2.5 µM, library screen: screen2, EWS-FLI1 expression: low (doxycycline-induced shRNA knockdown)

Measured: cell viability (log2)

CCCCCCCCCCC[C@@H](C[C@@H]1OC(=O)[C@H]1CCCCCC)OC(=O)[C@H](CC(C)C)NC=O
active: [9] -0.116
inactive: [1] 0.0583 | [2] 0.00452 | [3] -0.0226 | [4] 0.0354 | [5] 0.0475 | [6] 0.11 | [7] -0.01 | [8] 0.0194 | [10] 0.178 | [11] -0.0124 | [12] 0.136 | [13] -0.103 | [14] -0.0203 | [15] -0.119 | [16] -0.0365

COC(=O)C[C@H]1C(C)(C)C2(Cl)O[C@@]34CC2C(=O)[C@]1(C)C3CC[C@]1(C)C4=CC(=O)O[C@H]1c1ccoc1 (stereo partly specified)
inactive: [3] 0.0526 | [4] 0.0775 | [9] 0.126 | [10] 0.163

C=C1C(=O)O[C@@H]2C[C@@]3(C)CCC[C@H](C)C3=C[C@H]12
inactive: 0.025 µM, library screen: screen2, EWS-FLI1 expression: high (no doxycycline) 0.148 | 0.025 µM, library screen: screen2, EWS-FLI1 expression: low (doxycycline-induced shRNA knockdown) 0.0581 | [3] 0.0724 | [4] -0.00207 | [17] 0.177 | [18] 0.0288 | [9] 0.152 | [10] 0.0584 | [19] 0.0901 | [20] 0.000642 | 25 µM, library screen: screen2, EWS-FLI1 expression: high (no doxycycline) -0.0554 | 25 µM, library screen: screen2, EWS-FLI1 expression: low (doxycycline-induced shRNA knockdown) -0.102

CN(C)CCCN1c2ccccc2Sc2ccc(Cl)cc21
inactive: [1] 0.0728 | [2] 0.128 | [3] 0.1 | [4] 0.155 | [17] 0.141 | [18] 0.1 | [5] 0.122 | [6] 0.0127 | [7] 0.0627 | [8] 0.015 | [9] 0.206 | [10] 0.191 | [19] 0.129 | [20] 0.0664 | [11] -0.0176 | [12] 0.0383 | [13] 0.101 | [14] 0.0471 | [15] -0.0174 | [16] 0.0242

CN(C)CCCN1c2ccccc2Sc2ccc(C(F)(F)F)cc21
inactive: [3] 0.067 | [4] 0.0785 | [17] 0.0818 | [18] 0.0662 | [9] 0.0754 | [10] 0.158 | [19] 0.181 | [20] 0.0843

CN(C)CCCN1c2ccccc2Sc2ccccc21
active: [19] -1.62 | [20] -0.801
inactive: [3] 0.0889 | [4] 0.0795 | [17] 0.0137 | [18] -0.394 | [9] 0.107 | [10] 0.224

CC(=O)Oc1cc(-c2coc3cc(OC(C)=O)c(OC(C)=O)c(OC(C)=O)c3c2=O)cc(OC(C)=O)c1OC(C)=O
inactive: [3] 0.0397 | [4] -0.0292 | [9] 0.0912 | [10] -0.0545

CC1(C)C=Cc2c(c3c(c4c(=O)c(-c5ccc(O)cc5)coc24)OC(C)(C)CC3)O1
inactive: [3] 0.057 | [4] 0.068 | [9] 0.105 | [10] 0.116
